Test results: PubChem BioAssay AID1159580 (chemical genetic matrix, 2015)
Where “and” joins values, the source holds several entries; their conditions need not be identical. Equal entries are not always repeated. In all, about 5,500 compounds went through this assay and about 2,000 (36%) were called active. Not shown: some 18% with an inconclusive outcome. Rule as the data show it: active = normalized growth mostly below about 0.91 (no sharp cut-off); inconclusive = no clear call, values can overlap the other calls; inactive = mostly above about 0.92. This is one part of the list.

Assay: chemical genetic growth profiling, strain panel (AID 1159580);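 also: tested at 20 µM; growth read once vehicle control cultures reached saturation at 30 °C; 1 = growth at the plate median or of vehicle wells; lower values mean less growth of the strain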
Details: S. cerevisiae deletion strains, growth OD

Measured: normalized growth

CCC(Cc1c(I)cc(I)c(N)c1I)C(=O)O (stereo not given)
active: locus YAL026C, strain drs2, stronger effect = lower value 0.889 | locus YBR009C, strain hhf1, stronger effect = lower value 0.861 | locus YCL011C, strain gbp2, stronger effect = lower value 0.905 | locus YCL069W, strain vba3, stronger effect = lower value 0.907 | locus YDR137W, strain rgp1, stronger effect = lower value 0.71 | locus YDR392W, strain spt3, stronger effect = lower value 0.711 | locus YHR079C, strain IRE1, stronger effect = lower value 0.135 | locus YJL164C, strain tpk1, stronger effect = lower value 0.903 | locus YJR066W, strain TOR1, stronger effect = lower value 0.0664
1 (inactive) and 0.148 (active): locus YHR030C, strain SLT2, stronger effect = lower value
0.993 (inactive) and 0.112 (active): locus YJL095W, strain BCK1, stronger effect = lower value
inactive: locus YAL013W, strain DEP1, stronger effect = lower value 0.979 | locus YAL021C, strain ccr4, stronger effect = lower value 0.934 | locus YAL030W, strain snc1, stronger effect = lower value 0.945 | locus YBL061C, strain skt5, stronger effect = lower value 0.955 | locus YBR021W, strain FUR4, stronger effect = lower value 1.03 | locus YBR023C, strain chs3, stronger effect = lower value 0.935 | locus YBR171W, strain sec66, stronger effect = lower value 0.921 | locus YBR229C, strain ROT2, stronger effect = lower value 0.989 | locus YBR231C, strain swc5, stronger effect = lower value 0.977 | locus YBR279W, strain paf1, stronger effect = lower value 0.945 | locus YCL016C, strain dcc1, stronger effect = lower value 0.934 | locus YCL029C, strain bik1, stronger effect = lower value 0.997 | locus YCR088W, strain abp1, stronger effect = lower value 0.935 | locus YDL005C, strain med2, stronger effect = lower value 0.95 | locus YDL035C, strain GPR1, stronger effect = lower value 1 | locus YDL040C, strain nat1, stronger effect = lower value 0.96 | locus YDL074C, strain BRE1, stronger effect = lower value 1.01 | locus YDL101C, strain DUN1, stronger effect = lower value 1.01 | locus YDL134C, strain PPH21, stronger effect = lower value 1.01 | locus YDL192W, strain arf1, stronger effect = lower value 0.997 | locus YDR001C, strain nth1, stronger effect = lower value 0.927 | locus YDR069C, strain doa4, stronger effect = lower value 0.951 | locus YDR101C, strain arx1, stronger effect = lower value 1 | locus YDR150W, strain NUM1, stronger effect = lower value 1.01 | locus YDR159W, strain sac3, stronger effect = lower value 0.895 | locus YDR162C, strain NBP2, stronger effect = lower value 0.982 | locus YDR195W, strain ref2 0.992 | locus YDR297W, strain sur2, stronger effect = lower value 0.954 | locus YDR318W, strain mcm21, stronger effect = lower value 1 | locus YDR334W, strain swr1, stronger effect = lower value 0.942 | locus YDR335W, strain msn5, stronger effect = lower value 0.947 | locus YDR388W, stronger effect = lower value 0.996 | locus YDR502C, strain sam2, stronger effect = lower value 0.991 | locus YEL003W, strain gim4, stronger effect = lower value 0.934 | locus YEL037C, strain rad23, stronger effect = lower value 0.947 | locus YEL061C, strain CIN8 (second series), stronger effect = lower value 0.942 | locus YEL061C, strain CIN8, stronger effect = lower value 0.994 | locus YER015W, strain faa2, stronger effect = lower value 0.977 | locus YER016W, strain bim1, stronger effect = lower value 0.927 | locus YER110C, stronger effect = lower value 1 | locus YER111C, strain swi4, stronger effect = lower value 0.925 | locus YER155C, strain BEM2 (second series), stronger effect = lower value 0.94 | locus YER155C, strain BEM2, stronger effect = lower value 1 | locus YER167W, strain BCK2, stronger effect = lower value 0.998 | locus YFR010W, strain ubp6, stronger effect = lower value 0.985 | locus YGL078C, strain dbp3, stronger effect = lower value 0.997 | locus YGL086W, strain mad1, stronger effect = lower value 0.986 | locus YGL167C, strain pmr1, stronger effect = lower value 0.928 | locus YGL173C, strain kem1, stronger effect = lower value 0.936 | locus YGL227W, strain vid30, stronger effect = lower value 0.949 | locus YGL240W, strain doc1, stronger effect = lower value 0.99 | locus YGL248W, strain PDE1, stronger effect = lower value 1 | locus YGL253W, strain hxk2, stronger effect = lower value 0.921 | locus YGR078C, strain PAC10, stronger effect = lower value 1.01 | locus YGR135W, strain pre9, stronger effect = lower value 1 | locus YGR229C, strain SMI1, stronger effect = lower value 1.02 | locus YGR252W, strain gcn5, stronger effect = lower value 1.04 | locus YHR013C, strain ard1, stronger effect = lower value 0.852 | locus YHR027C, strain rpn1, stronger effect = lower value 0.927 | locus YHR079C, strain IRE1 (second series), stronger effect = lower value 1 | locus YHR094C, strain hxt1, stronger effect = lower value 1 | locus YHR129C, strain ARP1, stronger effect = lower value 0.957 | locus YHR142W, strain chs7, stronger effect = lower value 0.912 | locus YHR200W, strain rpn10, stronger effect = lower value 1 | locus YIL066C, strain RNR3, stronger effect = lower value 1 | locus YIL073C, strain SPO22, stronger effect = lower value 1.04 | locus YIL125W, strain kgd1, stronger effect = lower value 0.992 | locus YIR030C, strain dcg1, stronger effect = lower value 0.996 | locus YJL092W, strain hpr5, stronger effect = lower value 0.942 | locus YJL095W, strain BCK1 (second series), stronger effect = lower value 0.959 | locus YJL115W, strain asf1, stronger effect = lower value 0.954 | locus YJL129C, strain trk1, stronger effect = lower value 0.931 | locus YJL134W, strain LCB3, stronger effect = lower value 1 | locus YJL154C, strain vps35, stronger effect = lower value 0.935 | locus YJL166W, strain qcr8, stronger effect = lower value 0.949 | locus YJL168C, strain set2, stronger effect = lower value 0.999 | locus YJL187C, strain SWE1 (second series), stronger effect = lower value 1.01 | locus YJR043C, strain POL32, stronger effect = lower value 1.03 | locus YJR075W, strain HOC1, stronger effect = lower value 1.02
